According to PubChem BioAssay:
Unmarked numbers belong to inactive results. This is one part of the list. Calls of active or inactive are those of the source. Cut-off read from the data, not from the text of the source, unless noted: active = inhibition above about 28%; inactive = the rest.

Assays:
[1] = target: Nuclear receptor coactivator 3 (Homo sapiens) (UniProt Q9Y6Q9); assay: NCOA3 GAL4-fusion reporter inhibition – cell-based, luminescence, quadruplicate, confirmation (AID 588792;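 active = mean inhibition over 43.08%, the solvent-only control mean plus 3 SD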;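 note: 0% = DMSO treated cells and 100% = gossypol at 36 µM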); details: HEK293 GAL4-SRC3 luciferase reporter, at 3.6 µM, active compounds read high
[2] = tested on: transactivating tegument protein VP16 (Human herpesvirus 1), Gal4-VP16 luciferase reporter; assay: repression of VP16-driven luciferase reporter – cell-based, luminescence, high throughput, counter-screen for SRC3 inhibitor project (AID 588794; in the data active = inhibition above about 30%); details: mammalian cells, at 3.6 µM, active compounds read high
[3] = target: Nuclear receptor coactivator 1 (Homo sapiens) (UniProt Q15788); assay: NCOA1 GAL4-fusion reporter inhibition – cell-based, luminescence, quadruplicate, confirmation (AID 588820;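 active = mean inhibition above 46.68%, the untreated control wells mean plus 3 SD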;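 note: 0% = DMSO wells and 100% = gossypol 36 µM treated wells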); details: HEK293 GAL4-SRC1 luciferase reporter, at 3.6 µM, active compounds read high
[4] = repression of VP16-driven luciferase reporter – cell-based, luminescence, high throughput, counter-screen for SRC1 inhibitor project (AID 588824; in the data active = inhibition above about 25%); details: cell-based VP16 transactivation luciferase luminescence; at 3.6 µM; active compounds read high
[5] = StAR promoter reporter inhibitors, counter-screen for LRH-1 inverse agonist project, cell-based, luminescence, high throughput (AID 651611); details: StAR promoter luciferase reporter counterscreen, at 3.6 µM, active compounds read high
[6] = target: Nuclear receptor subfamily 5 group A member 2 (Homo sapiens) (UniProt O00482); assay: NR5A2 activity suppression in reporter cells – cell-based, luminescence, confirmation (AID 651613; in the data active = inhibition above about 42%;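 note: HEK293T cells co-transfected with LRH-1 and StAR promoter luciferase reporter; 0% = vehicle wells and 100% = parental cells lacking receptor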); details: cell-based LRH-1 luciferase reporter, inverse agonism; at 3.6 µM; active compounds read high
[7] = target: Steroidogenic factor 1 (Homo sapiens) (UniProt Q13285); assay: inverse agonism at SF1 nuclear receptor – cell-based, luminescence, high throughput, counter-screen for LRH-1 inverse agonist project (AID 651614; in the data active = inhibition above about 44%;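 note: cells cotransfected with StAR promoter reporter and SF1 expression vector; 0% = vehicle on cells with receptor and 100% = vehicle on cells lacking receptor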); details: cell-based SF1 luciferase reporter, at 3.6 µM, active compounds read high
[8] = compounds suppressing VP16-driven luciferase signal – cell-based, luminescence, high throughput, counter-screen for LRH-1 inverse agonist project (AID 651615; in the data active = inhibition above about 33%); details: Gal4-VP16 luciferase reporter cells, at 3.6 µM, active compounds read high
[9] = reduced OD of V66 E. coli with T4 gene 2 phage – absorbance, RecBCD inhibitor project, confirmation (AID 651982;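 active = mean inhibition over triplicates exceeding the hit threshold derived in the original primary screen, cut at about 11% in these data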); details: E. coli V66 + T4 2- phage, growth OD; at 11.9 µM; active compounds read high
[10] = bacterial growth inhibition – absorbance, high throughput, counter-screen for RecBCD inhibitor project (AID 651983; in the data active = inhibition above about 20%;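 note: E. coli strain V66 grown with compound alone and no phage infection; 0% = bacteria with DMSO vehicle only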); details: E. coli viability, absorbance (OD) growth; at 11.9 µM; active compounds read high
[11] = reduced optical density, T4-challenged addAB+ bacteria – absorbance, E. coli V3065, T4 phage, counter-screen for RecBCD inhibitor project, confirmation (AID 651984;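 active = mean inhibition above the solvent-only control wells' mean plus 3 SD, cut at about 22% in these data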;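 note: higher means less bacterial growth from phage killing when AddAB is blocked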); details: E. coli expressing H. pylori AddAB + T4 phage, OD growth; at 11.9 µM; active compounds read high; gene 2 mutant T4, recBCD-deleted host

Nuclear receptor coactivator 3 (Homo sapiens), sequence (Q9Y6Q9 whole entry, looked up, the tested form may be a part): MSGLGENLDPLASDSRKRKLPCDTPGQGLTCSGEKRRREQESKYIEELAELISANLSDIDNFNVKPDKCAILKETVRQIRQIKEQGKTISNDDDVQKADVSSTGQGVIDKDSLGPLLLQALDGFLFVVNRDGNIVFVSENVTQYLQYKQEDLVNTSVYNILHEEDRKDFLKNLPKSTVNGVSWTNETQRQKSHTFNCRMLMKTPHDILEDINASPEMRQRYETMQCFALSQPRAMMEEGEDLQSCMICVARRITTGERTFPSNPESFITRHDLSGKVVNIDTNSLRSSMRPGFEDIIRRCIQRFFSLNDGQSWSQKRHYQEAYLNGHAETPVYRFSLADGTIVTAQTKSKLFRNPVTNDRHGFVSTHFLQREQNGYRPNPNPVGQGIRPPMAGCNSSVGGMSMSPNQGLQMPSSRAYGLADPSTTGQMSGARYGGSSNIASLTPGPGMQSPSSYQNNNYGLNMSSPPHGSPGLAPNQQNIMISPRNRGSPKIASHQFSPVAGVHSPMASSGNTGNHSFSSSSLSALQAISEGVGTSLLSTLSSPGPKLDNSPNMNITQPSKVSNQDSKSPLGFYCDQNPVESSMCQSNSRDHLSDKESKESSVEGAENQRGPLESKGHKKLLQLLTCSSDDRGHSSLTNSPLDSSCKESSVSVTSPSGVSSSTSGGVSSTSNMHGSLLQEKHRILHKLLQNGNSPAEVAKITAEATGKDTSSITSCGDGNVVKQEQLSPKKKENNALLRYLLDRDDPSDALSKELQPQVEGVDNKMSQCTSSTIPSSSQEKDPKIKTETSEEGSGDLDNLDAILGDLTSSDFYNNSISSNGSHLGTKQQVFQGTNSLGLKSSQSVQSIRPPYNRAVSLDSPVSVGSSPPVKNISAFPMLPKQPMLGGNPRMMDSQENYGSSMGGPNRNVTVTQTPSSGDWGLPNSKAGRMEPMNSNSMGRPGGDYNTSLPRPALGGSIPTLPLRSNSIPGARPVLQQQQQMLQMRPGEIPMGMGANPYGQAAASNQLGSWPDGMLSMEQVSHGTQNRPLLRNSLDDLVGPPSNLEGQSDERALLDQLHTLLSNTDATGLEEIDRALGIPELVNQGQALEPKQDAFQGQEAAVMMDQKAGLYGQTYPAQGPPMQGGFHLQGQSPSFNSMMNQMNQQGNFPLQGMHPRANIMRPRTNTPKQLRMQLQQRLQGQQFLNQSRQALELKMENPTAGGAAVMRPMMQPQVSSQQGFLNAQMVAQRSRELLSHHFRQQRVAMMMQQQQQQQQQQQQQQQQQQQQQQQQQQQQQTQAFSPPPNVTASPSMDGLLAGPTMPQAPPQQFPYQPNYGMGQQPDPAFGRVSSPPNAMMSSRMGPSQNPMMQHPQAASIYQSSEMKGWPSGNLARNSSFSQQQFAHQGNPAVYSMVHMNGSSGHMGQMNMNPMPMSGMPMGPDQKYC
Nuclear receptor coactivator 1 (Homo sapiens), sequence (Q15788 whole entry, looked up, the tested form may be a part): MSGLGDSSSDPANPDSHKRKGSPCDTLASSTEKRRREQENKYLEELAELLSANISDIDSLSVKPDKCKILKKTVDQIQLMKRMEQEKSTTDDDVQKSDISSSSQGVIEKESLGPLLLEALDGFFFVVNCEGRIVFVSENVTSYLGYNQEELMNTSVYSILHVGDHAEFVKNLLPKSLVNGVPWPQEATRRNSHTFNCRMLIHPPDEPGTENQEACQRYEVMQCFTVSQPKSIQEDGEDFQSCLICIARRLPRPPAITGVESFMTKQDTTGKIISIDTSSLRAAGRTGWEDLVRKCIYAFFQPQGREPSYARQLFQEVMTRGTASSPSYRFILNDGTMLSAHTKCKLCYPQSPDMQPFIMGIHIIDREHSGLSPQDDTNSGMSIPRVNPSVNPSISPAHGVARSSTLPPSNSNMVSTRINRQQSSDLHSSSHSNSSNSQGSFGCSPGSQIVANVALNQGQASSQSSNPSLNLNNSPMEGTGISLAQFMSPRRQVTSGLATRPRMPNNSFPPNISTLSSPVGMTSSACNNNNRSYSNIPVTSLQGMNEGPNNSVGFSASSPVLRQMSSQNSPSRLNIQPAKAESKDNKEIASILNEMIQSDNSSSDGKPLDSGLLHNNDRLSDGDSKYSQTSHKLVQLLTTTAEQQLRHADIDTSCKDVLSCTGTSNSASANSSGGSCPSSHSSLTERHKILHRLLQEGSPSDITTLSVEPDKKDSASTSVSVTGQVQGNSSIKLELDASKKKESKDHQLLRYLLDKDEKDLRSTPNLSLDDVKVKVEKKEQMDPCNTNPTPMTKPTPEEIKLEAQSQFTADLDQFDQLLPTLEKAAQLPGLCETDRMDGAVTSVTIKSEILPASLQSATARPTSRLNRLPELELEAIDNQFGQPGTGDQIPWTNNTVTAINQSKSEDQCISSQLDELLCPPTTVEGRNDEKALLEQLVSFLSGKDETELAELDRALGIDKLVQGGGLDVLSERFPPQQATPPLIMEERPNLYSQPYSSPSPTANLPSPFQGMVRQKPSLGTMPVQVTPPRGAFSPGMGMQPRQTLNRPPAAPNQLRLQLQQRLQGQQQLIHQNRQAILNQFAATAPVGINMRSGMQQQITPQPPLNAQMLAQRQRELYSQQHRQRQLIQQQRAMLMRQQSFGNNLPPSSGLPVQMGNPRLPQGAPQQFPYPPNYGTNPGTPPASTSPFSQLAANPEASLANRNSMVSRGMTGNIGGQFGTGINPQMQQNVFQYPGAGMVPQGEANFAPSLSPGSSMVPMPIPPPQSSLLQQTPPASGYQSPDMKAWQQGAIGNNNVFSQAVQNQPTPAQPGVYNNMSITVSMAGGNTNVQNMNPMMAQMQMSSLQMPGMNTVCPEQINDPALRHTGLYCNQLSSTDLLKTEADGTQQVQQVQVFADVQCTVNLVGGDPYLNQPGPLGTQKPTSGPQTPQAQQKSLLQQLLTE
Steroidogenic factor 1 (Homo sapiens), sequence (Q13285 whole entry, looked up, the tested form may be a part): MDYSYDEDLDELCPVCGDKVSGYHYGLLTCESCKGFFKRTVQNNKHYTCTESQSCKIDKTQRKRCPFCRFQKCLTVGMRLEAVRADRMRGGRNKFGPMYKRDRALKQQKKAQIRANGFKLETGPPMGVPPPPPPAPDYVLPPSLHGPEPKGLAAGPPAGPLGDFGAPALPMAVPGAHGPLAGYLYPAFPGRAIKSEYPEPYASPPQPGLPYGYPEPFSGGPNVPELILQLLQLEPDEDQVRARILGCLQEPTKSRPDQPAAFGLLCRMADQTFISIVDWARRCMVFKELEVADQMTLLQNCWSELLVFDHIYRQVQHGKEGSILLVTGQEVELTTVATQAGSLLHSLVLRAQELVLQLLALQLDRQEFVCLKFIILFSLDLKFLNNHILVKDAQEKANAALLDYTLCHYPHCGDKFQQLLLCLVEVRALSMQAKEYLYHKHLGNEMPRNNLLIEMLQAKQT
Nuclear receptor subfamily 5 group A member 2 (Homo sapiens), sequence (O00482 whole entry, looked up): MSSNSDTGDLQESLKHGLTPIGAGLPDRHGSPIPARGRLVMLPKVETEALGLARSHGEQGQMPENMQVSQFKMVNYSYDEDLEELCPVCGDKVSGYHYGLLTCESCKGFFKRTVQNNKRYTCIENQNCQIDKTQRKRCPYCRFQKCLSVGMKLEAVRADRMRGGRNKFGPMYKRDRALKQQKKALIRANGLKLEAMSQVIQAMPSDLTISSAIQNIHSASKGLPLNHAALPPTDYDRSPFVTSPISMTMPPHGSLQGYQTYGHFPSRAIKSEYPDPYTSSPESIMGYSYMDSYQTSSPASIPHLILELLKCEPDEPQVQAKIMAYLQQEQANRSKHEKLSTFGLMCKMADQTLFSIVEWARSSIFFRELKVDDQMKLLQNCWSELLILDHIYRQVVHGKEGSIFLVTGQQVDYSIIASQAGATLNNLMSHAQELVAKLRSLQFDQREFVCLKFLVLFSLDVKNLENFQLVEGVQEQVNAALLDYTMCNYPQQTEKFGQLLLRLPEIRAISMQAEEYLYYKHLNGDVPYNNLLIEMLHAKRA

SMILES | inhibition [1] | inhibition [2] | inhibition [3] | inhibition [4] | inhibition [5] | inhibition [6] | inhibition [7] | inhibition [8] | inhibition [9] | inhibition [10] | inhibition [11]
CCCCCc1ccc(OCCC[n+]2ccccc2)c(CCCCC)c1 | 45.8% (active) | 60.7% (active) | 31.3% | 65.9% (active) | 37.7% (active) | 83.3% (active) | 68.1% (active) | 82.3% (active) | – | – | –
CCN1/C(=C/c2ccc3cccc(C)c3[n+]2CC)Sc2ccccc21 | 35.1% | 63.3% (active) | 26% | 71.4% (active) | 57% (active) | 105% (active) | 77% (active) | 80.5% (active) | – | – | –
O=C(CSc1nc2sc3c(c2c(=O)n1-c1ccccc1)CCCC3)NCc1ccco1 | 7.86% | -11.9% | 4.53% | -16.3% | 8.53% | 15.3% | 10.7% | 3.41% | – | – | –
CC1=NN(c2nc3ccccc3[nH]2)C(=O)C1Cc1ccccc1 (stereo unspecified) | 53.5% (active) | 68% (active) | 48.1% (active) | 67.5% (active) | 70.3% (active) | 101% (active) | 88.7% (active) | 83.6% (active) | – | – | –
Cc1cccn2c(=O)c3cc(C(=O)NCCN4CCOCC4)c(=N)n(Cc4ccc(F)cc4)c3nc12 | 36.9% | 41.6% (active) | 44.4% | 28.3% (active) | 45.4% (active) | 73.9% (active) | 61.6% (active) | 60.1% (active) | – | – | –
O=c1c2ccccc2sc2ccc(C#CC3(O)CCCCC3)cc12 | 87.4% (active) | 84.4% (active) | 76.2% (active) | 75% (active) | 84.3% (active) | 56% (active) | 76.5% (active) | 71.2% (active) | – | – | –
COC(=O)c1c(NC(=O)c2cccc([N+](=O)[O-])c2)sc(C(N)=O)c1C | 23.4% | 55.9% (active) | 18.9% | 47.2% (active) | 46.9% (active) | 84.6% (active) | 80.5% (active) | 69.2% (active) | – | – | –
CN(Cc1cnc2nc(N)nc(N)c2n1)c1ccc(C(=O)NC(CCC(=O)O)C(=O)O)cc1C(F)(F)F (stereo unspecified) | 60.4% (active) | 7.16% | 51.9% (active) | 5.94% | 79.6% (active) | 56.4% (active) | 49.1% (active) | 21.3% | – | – | –
CCCCCCCn1c2c(c(=N)c3ccccc31)CCC2 | 71.2% (active) | 79.5% (active) | 61.5% (active) | 79.1% (active) | 70.8% (active) | 111% (active) | 91.2% (active) | 94.7% (active) | – | – | –
COc1ccc(OC)c(Cc2cnc3nc(N)nc(N)c3c2C)c1 | 67% (active) | 27.5% | 59.9% (active) | 28.4% (active) | 80.7% (active) | 62.3% (active) | 52.5% (active) | 43.9% (active) | 79.8% (active) | 79.2% (active) | 85.3% (active)
CN(Cc1ccccc1)C1=CC(=[N+]2CCCCC2)CC(C)(C)C1 | 43.1% (active) | 73.6% (active) | 44.8% | 75.8% (active) | 68% (active) | 108% (active) | 90.6% (active) | 91.1% (active) | – | – | –
COc1cccc(Cn2c(NCc3cccnc3)nc3c2c(=O)n(C)c(=O)n3C)c1 | 50.8% (active) | 41.3% (active) | 58.1% (active) | 38% (active) | 59.4% (active) | 55.5% (active) | 50.3% (active) | 62.8% (active) | – | – | –
CN(C)c1ccc(/C=C/c2ccc3ccccc3[n+]2C)cc1 | 62.3% (active) | 74.5% (active) | 32.4% | 74.3% (active) | 58.5% (active) | 76.8% (active) | 76.6% (active) | 70.9% (active) | – | – | –
CCN1CCS/C1=C\C=C\C1=[N+](CC)CCS1 | 22.6% | 44.8% (active) | 4.06% | 50.1% (active) | 32.9% (active) | 77% (active) | 79% (active) | 69.2% (active) | – | – | –
Cc1ccc(NCCN(C)C)c2c(=O)c3cc(O)ccc3sc12 | 40.4% | 41.6% (active) | 46.6% | 29.6% (active) | 41.3% (active) | 67.3% (active) | 54.6% (active) | 55.7% (active) | – | – | –
O=C(Nc1ccc(S(=O)(=O)N2CCCC2)cc1)c1ccc(CN2CCc3ccccc3C2)cc1 | 28.1% | 56.4% (active) | 8.79% | 56.9% (active) | 51.4% (active) | 74.5% (active) | 75.2% (active) | 68.7% (active) | – | – | –
